In the library only some 3.6% were active in any assay of this set; here they are far more common.
Anthrax LF prot: anthrax lethal factor protease inhibition; 360,000 compounds, 0.12% hits; P15917; inhibition, % at 10 µM; multiplex microsphere protease cleavage assay, LF; further: plate controls were buffer without enzyme for full effect and enzyme alone for no effect
MazF activator: MazEF (E. coli) toxin RNase activation; FAM/BHQ RNA-DNA oligo cleavage fluorescence, 5 h; AID 504720; 350,000 compounds, 0.32% hits; P0AE70; activation, % at 20 µM; in the data active means activation above about 50%
Target sequence (P0AE70 whole entry, looked up): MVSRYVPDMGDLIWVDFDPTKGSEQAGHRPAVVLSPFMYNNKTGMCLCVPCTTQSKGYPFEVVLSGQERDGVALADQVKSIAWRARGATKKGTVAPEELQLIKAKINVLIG
BoNT-A LC inh2: inhibitors of Botulinum neurotoxin A light chain protease. multiplex microsphere protease substrate cleavage, flow cytometry. inhibition, % at 10 µM. 360,000 compounds, 0.17% hits; further: plate controls were buffer without enzyme for full effect and enzyme alone for no effect
BoNT-F LC inh: blocks Botulinum neurotoxin F light chain protease. 360,000 compounds, 0.22% hits. Multiplex microsphere protease cleavage assay, flow cytometry. inhibition, % at 10 µM; in the data active means inhibition above about 35%, passing the limit was not always enough; inconclusive means no clear call, values can overlap the other calls; further: plate controls were buffer without enzyme for full effect and enzyme alone for no effect
Bead autofluor: flagged as autofluorescent in microsphere protease counterscreen. fluorescence intensity (concentration not given with the values). 360,000 compounds, 3.1% hits. compound autofluorescence counterscreen, microsphere flow cytometry; stronger effect = higher value; in the data active means fluorescence intensity above about 16000; inconclusive means no clear call, values can overlap the other calls
* marks the source's active call; other numbers are inactive results; ? = inconclusive; nt = no result given. Unless noted, no stated cut-off is given here; in the data, active means inhibition above about 30%; inconclusive means no clear call, values can overlap the other calls; inactive means below that.

SMILES | Anthrax LF prot | MazF activator | BoNT-A LC inh2 | BoNT-F LC inh | Bead autofluor
CC(C)[C@H](NC(=O)[C@@H]1Cc2c([nH]c3ccccc23)C2c3ccccc3C(=O)N21)C(=O)N1CCC[C@H]1C(=O)O (stereo not given in full) | -6 | nt | -1 | 8 | 5766
COc1cccc(N2CCN(Cc3cccc(Cl)c3)CC2)c1 | -5 | 5 | ? | -6 | 24340*
COc1ccccc1N(C)S(=O)(=O)c1ccc(C(=O)N(C)Cc2ccc(OC(F)F)cc2)cc1 | -4 | -6 | 6 | 4 | 3737
CC(=NNC(=S)N1CCCCCC1)c1cccc2cccnc12 | -9 | 6 | 3 | -21 | 3474
O=S(=O)(c1ccccc1)N1CCN(c2ncccn2)CC1 | -5 | -9 | 0 | 1 | 22296*
O=S(=O)(/C=C/c1ccccc1)Oc1ccccc1 | 0 | -4 | -3 | -4 | 21677*
CC1CCN(C(=O)CSc2nnc(-c3cccnc3)n2C2CCCCC2)CC1 | -3 | 1 | ? | -9 | 17010*
CC1(Oc2cccc(F)c2)CCN(Cc2ccc(-c3ccccn3)cc2)C1 (stereo not given) | -6 | nt | -1 | -3 | 3718
CC1(c2ccc(Cl)cc2)NC(=O)N(CC(=O)NC2CCCCC2)C1=O (stereo not given) | -6 | 7 | 0 | -10 | 4244
COc1ccc(C(CNC(=O)C2CC(=O)N(Cc3ccccc3)C2)N2CCOCC2)cc1 (stereo not given) | 2 | 7 | 1 | -6 | 6195
CN(C)c1cccc(C(=O)Nc2cccc(S(=O)(=O)NC3=NCCC3)c2)c1 | -9 | 5 | -2 | -19 | 6232
O=C(NC1(C(F)(F)F)C(=O)Nc2c1c(=O)[nH]c(=O)n2-c1ccc(F)cc1)c1cccnc1 (stereo not given) | -7 | 8 | 5 | 4 | 18307*
c1ccc(N2CCN(c3nc(-c4ccccn4)nc4ccccc34)CC2)cc1 | -5 | 8 | 0 | -11 | 3108
CCOC1=C2CN(S(=O)(=O)c3ccc(C)cc3)[C@@H](c3ccc(CC)cc3)C[C@H]2[C@H]2C(=O)N(c3ccccc3)C(=O)[C@H]2C1 | 0 | nt | 0 | 6 | 5791
COc1cccc(C(=O)NCCN2CCN(c3ccccc3)CC2)c1 | -2 | 5 | 2 | ? | 3093
CCOC(=O)Cn1cc(C=C2C(=O)N(C)C(=O)N(C)C2=O)c2ccccc21 | 22 | -115 | -1 | 40* | 3338
Cc1ccc(Nc2c([N+](=O)[O-])c(=O)n(C)c3ccccc23)cc1C | 2 | 13 | 6 | 3 | 21534*
CCOC(=O)CSc1nnc(CNC(=O)c2ccc(S(=O)(=O)N3CCOCC3)cc2)n1C | -3 | 2 | -1 | -7 | 1902
Cn1cnc([N+](=O)[O-])c1NCc1ccccc1 | ? | -13 | 7 | 40* | 3764
C/C(N)=C(/C#N)C(=O)CSc1nnnn1-c1ccc(C)cc1C | -16 | -5 | 8 | 13 | 19626*
CN(C)c1nc2c(c(=O)n(C)c(=O)n2C)n1Cc1ccccc1 | 1 | 3 | 0 | -2 | 22117*
COc1ccc(NC(=O)C(=O)NCc2ccncc2)c(OC)c1 | -3 | -7 | -1 | -3 | 5011
C#CCN(C(=O)C1CCC(=O)N(CCc2cccc(F)c2)C1)C1CCCCC1 (stereo not given) | -9 | 5 | 0 | -7 | 4271
O=C(COC(=O)[C@H](Cc1ccccc1)NS(=O)(=O)c1ccccc1F)NC1CCCCC1 | -22 | -4 | 7 | 12 | 18375*
COc1ccc(OC)c(CN2CCN(C(=O)c3cccc(S(=O)(=O)N(C)c4ccccc4)c3)CC2)c1 | -4 | 5 | 0 | -11 | 3832
SMILES | Anthrax LF prot | MazF activator | BoNT-A LC inh2 | BoNT-F LC inh | Bead autofluor
Cc1ccc(C)c(S(=O)(=O)N2CCN(C(=O)CCNS(=O)(=O)c3ccccc3)CC2)c1 | 0 | 4 | 1 | 5 | 5532
COc1ccc2c(c1)CCC1C2=NN(/C(C)=C\C(C)=O)C1c1ccc(F)cc1 (stereo not given) | ? | 5 | ? | ? | 34486*
COC(=O)C(NC(=O)C(C)Oc1ccccc1)C(C)C (stereo not given) | -6 | 2 | ? | 0 | 20348*
O=c1[nH]c(N/N=C/c2ccc(O)cc2)nc2ccccc12 | 1 | 51* | 0 | -2 | 2526
CCc1nc(SCc2ccc(OC)cc2)n[nH]1 | 0 | 13 | -7 | -19 | 3189
CCOC(=O)[C@]12CCC=C1N(Cc1ccco1)C(=O)[C@H](CC(=O)N1CCCCC1)C2 | -9 | nt | -2 | -14 | 4751
CCCCOC(=O)c1cc(=O)[nH]c2ccccc12 | -3 | 0 | 2 | 2 | 22271*
CC(C)CNC(=O)CSc1n[nH]c(=O)n1CCc1ccccc1 | 6 | 1 | 1 | 9 | 3568
O=C(Cn1cc([N+](=O)[O-])cn1)Nc1ccn(Cc2c(F)c(F)cc(F)c2F)n1 | -2 | 8 | ? | 3 | 23297*
NC(=O)c1cc(S(=O)(=O)N2CCCC2)ccc1OCCOc1ccccc1F | -2 | 8 | -1 | -7 | 5467
COc1cc(CN2CCN(c3cccc(Cl)c3)CC2)cc(OC)c1OC | -2 | -3 | -6 | -7 | 25470*
COc1cccc(-c2cc(C(=O)Nc3c(C)nn(Cc4ccccc4)c3C)no2)c1 | -2 | 0 | 1 | 10 | 10684
CCCS(=O)(=O)NC(=O)C1(C)CCCN(C(=O)COc2ccccc2)C1 (stereo not given) | -2 | nt | 0 | -4 | 3543
Cc1ccccc1CN1C(=O)C(C)Sc2ccc(-c3ccco3)cc21 (stereo not given) | -6 | nt | 0 | -2 | 3861
COc1cccc(/C=N/n2c(-c3cc(C)[nH]n3)n[nH]c2=S)c1OC | 0 | 12 | -4 | ? | 3582
CCOc1ccccc1NC(=O)c1cc(Cl)ccc1NC(=O)c1ccco1 | -12 | -19 | 8 | 11 | 17027*
COc1cc(C2=NOC(C(=O)N3CCN(c4ccc(F)cc4)CC3)C2)cc(OC)c1OC (stereo not given) | -3 | -2 | -3 | -2 | 17355*
CCCCNCCOCCSc1ccc(Cl)cc1 | -3 | 11 | -1 | -9 | 21188*
COCCn1c(SCC(N)=O)nnc1-c1c[nH]c2ccccc12 | -8 | 2 | -1 | -8 | 4592
Clc1ccccc1/C=N/NC1=Nc2cccc3cccc1c23 | 5 | 231* | 6 | 6 | 2356
O=CNCCc1nc2ccccc2n1CCc1ccccc1 | 9 | 9 | 1 | ? | 3363
O=c1[nH]c(=O)n(-c2cccc(F)c2)c(O)c1/C=C1\C=Nc2ccccc21 | -12 | -159 | -2 | 8 | 5243
Cc1ccc(S(=O)(=O)NC(=O)C2(C)CCN2C(=O)C2CC2)cc1 (stereo not given) | -3 | nt | -1 | -12 | 3862
Cc1ccc(S(=O)(=O)N2CCCC(C(=O)NCc3ccco3)C2)cc1Cl (stereo not given) | 0 | -3 | 11 | 13 | 19976*
